Results published in PubChem BioAssay AID2314 (National Center for Advancing Translational Sciences (NCATS), 2010).
The campaign covered roughly 300,000 compounds. About 37,000 (12%) were called active. The sample holds actives, similar compounds and a random draw of the others, so the mix is not that of the screen. Values without a mark were called inactive. Cut-off read from the data, not from the text of the source: active = max response mostly above about 13% (no sharp cut-off); inactive = mostly below about 14%.

assay: Cycloheximide Counterscreen for Small Molecule Inhibitors of Shiga Toxin; conditions: cell reporter, cycloheximide protein synthesis inhibition counterscreen; stronger effect = higher value; note: read at 38.3 µM for the half of the compounds with a filed dose; 0% is about no effect

Row | SMILES | max response
1 | O=C(O)CCc1nc2cc(Cl)ccc2n(Cc2ccccc2)c1=O | -1.53%
2 | CC(Oc1ccc(Cl)cc1Cl)C(=O)/C=C/N(C)C (stereo not given) | 2.24%
3 | Cc1cccc(OCCNC(=S)NC(=O)c2cccnc2)c1 | -2.88%
4 | COc1ccc(OC)c(Cc2nnc(CCC(=O)NC3CCCC3)o2)c1 | 18.4% (active)
5 | COc1ccc(S(=O)(=O)n2cnc3ccccc32)c(C)c1 | 8.08%
6 | O=C(Nc1ccc(-c2nnc(-c3ccccc3)o2)cc1)C1CCCO1 (stereo not given) | 39.1% (active)
7 | Cc1ccc(-n2c(C)cc(C(=O)CN3C(=O)C(=O)N(C4CCCC4)C3=O)c2C)cc1 | -1.52%
8 | CN1CCN(NC(=O)Nc2ccc(Br)cc2)CC1 | 24.2% (active)
9 | CCOc1ccc(C(=O)Nc2c3c(nn2-c2ccccc2)CS(=O)(=O)C3)cc1 | -1.43%
10 | CCOC(=O)c1c(C)[nH]c(C(=O)COc2ccc3c(c2)OCO3)c1C | 18%
11 | CCOc1ccccc1N1CN(Cc2ccccc2)CNC1=S | -1.15%
12 | Cc1cc(F)ccc1NC(=O)C(C)n1c2ccccc2c2nc(=O)cc(C)n21 (stereo not given) | -0.783%
13 | Cc1ccc(Cl)cc1NC(=O)C1CCN(S(C)(=O)=O)CC1 | 8.41%
14 | CC(=O)c1cc(CN2CCC(C(=O)Nc3cccc(-c4cscn4)c3)CC2)cs1 | 1.1%
15 | COc1cc(OC)c2c(c1C(CCN1CCCCC1)c1ccc(N(C)C)cc1)OC(=O)CC2c1ccc(N(C)C)cc1 (stereo not given) | -4.1%
16 | Cc1ccc(S(=O)(=O)N2CCN(c3ccccc3)CC2)cc1C | -2.26%
17 | CCOc1ccc(NC(=O)CCCCCN2C(=O)[C@@H]3Cc4ccccc4CN3C2=O)cc1 | 6.74%
18 | O=C(Nc1ccc(OCC(=O)N2CCOCC2)cc1)c1cc(F)c(F)cc1Cl | 2.51%
19 | COc1ccccc1CN(C)C(=O)c1cc2ccccc2o1 | 7.81%
20 | Fc1ccc2c(c1)C(c1cccnc1)=NNC(c1cccs1)=N2 | 14.7%
21 | Cn1c(SCC(=O)N/N=C/c2ccc(O)c(O)c2)nc2ccccc21 | -3.26%
22 | C=CCn1c(SCc2cccc(F)c2)nc2cc(C(=O)N3CCC(C(N)=O)CC3)ccc2c1=O | -5.75%
23 | CC1(C)O[C@@H]2C[C@@H]3[C@H]4C[C@@H](F)C5=CC(=O)C=C[C@]5(C)[C@@]4(F)[C@@H](O)C[C@]3(C)[C@]2(C(=O)CO)O1 | 7.66%
24 | CN(C)C(CNC(=O)c1cccc(C#N)c1)c1ccco1 (stereo not given) | 8.17%

Row | SMILES | max response
25 | CCc1ccccc1NC(=O)CSc1nnc([C@@H](NC(=O)OC(C)(C)C)C(C)CC)o1 (stereo not given in full) | -3.76%
26 | COc1c(Cl)cc(C(=O)Nc2ccc(Cl)cn2)cc1Cl | 11.7%
27 | COc1cccc(NC(=O)NCCN2CCCCC2)c1 | 0.722%
28 | COc1ccc(CC(=O)Nc2nc(-c3ccc(F)c(F)c3)cs2)cc1OC | -6.69%
29 | CC(C(=O)NC1CCCCC1)N1C(=O)c2cccc3cccc1c23 (stereo not given) | 11.1%
30 | CC(OC(=O)CN1C(=O)COc2ccccc21)C(=O)NCc1ccc(F)cc1 (stereo not given) | -2.2%
31 | O=C(c1cccs1)N(C(=O)c1cccs1)c1ccccn1 | 21.4% (active)
32 | O=C(c1cc2nc(-c3ccccc3)cc(-c3ccccc3)n2n1)N1CCC2(CC1)OCCO2 | 3.88%
33 | Cc1nnc(C)c2c(C)n(N)c(C)c12 | -2.66%
34 | N=c1oc2ccccc2cc1C(=O)N/N=C/c1ccccc1 | 46.7% (active)
35 | Cc1onc(-c2ccccc2)c1C(=O)Nc1ccccc1C#N | 3.86%
36 | O=C(Cn1c(=O)sc2ccccc21)Nc1nc2c(s1)CCCC2 | 3.35%
37 | COc1cc(OC)cc(C(=O)NCC(=O)OCc2csc(-c3ccccc3)n2)c1 | 20.1% (active)
38 | Cc1cc(C)nc(N/N=C/c2c(C)oc3ccccc23)n1 | 1.89%
39 | CCC(C(=O)OCC(=O)Nc1c(Cl)cc(Cl)cc1Cl)c1ccccc1 (stereo not given) | 1.18%
40 | CC(C)=N/N=C1/NC(=O)C(Cc2ccccc2)S1 (stereo not given) | -3.98%
41 | C/C(=N/NC(=O)c1ccncc1)c1ccc2c(c1)OCO2 | 0.639%
42 | CCC(Sc1nncn1C)C(=O)Nc1nnc(-c2ccc(Cl)cc2)s1 (stereo not given) | 11.6%
43 | CCOC(=O)COn1c(=O)c(-c2ccc(OCC)cc2)[n+]([O-])c2ccccc21 | 21.8% (active)
44 | Cc1ccnc(NC(=O)c2ccoc2C)c1 | 35.7% (active)
45 | CSc1ccccc1N1CCN(CCCCCC(=O)NC2CCCc3ccccc32)CC1 (stereo not given) | -7.34%
46 | O=C(NCCCn1ccnc1)c1ccccc1F | 1.63%
47 | Cc1ccc(S(=O)(=O)N2CCN(C)CC2)cc1C(=O)NC1CCCCC1 | -0.406%
48 | CC(C(=O)Nc1ccc(F)c(F)c1F)N1CCCCCC1 (stereo not given) | -2.23%

Row | SMILES | max response
49 | O=C(NC(=O)c1cc(OCC(F)(F)F)ccc1OCC(F)(F)F)Nc1ccccc1 | 8.68% (active)
50 | COc1ccc2[nH]c3c(C)c4cc[n+](C)cc4c(C)c3c2c1 | -3.46%
51 | CC1CCN(C(=O)c2ccc(S(=O)(=O)Cc3cc(F)ccc3F)c([N+](=O)[O-])c2)CC1 | 0.662%
52 | CS(=O)(=O)N(CC(=O)N1CCCCCC1)c1cccc(Cl)c1Cl | -2.66%
53 | Cc1c(C(=O)N2CC(C)OC(C)C2)sc2nc(-c3ccccc3)cn12 (stereo not given) | 26.8% (active)
54 | O=c1c(-c2ccccc2)coc2cc(O)ccc12 | 51.6% (active)
55 | COC(C[C@@H](O)[C@H](C)[C@H](O)COCc1ccccc1)OC | 5.98%
56 | O=C(CC(=O)N/N=C\c1cccc(Cl)c1Cl)NCc1ccccc1 | 8.71%
57 | N#Cc1c(NC(=O)C2CCCO2)sc2c1CCCCC2 (stereo not given) | 48.6% (active)
58 | S=c1nc2ccccc2c2nc(-c3cccnc3)[nH]n12 | -3.11%
59 | O=C(NCc1cccs1)C1CCN(S(=O)(=O)c2ccc(Cl)cc2)CC1 | 8.38%
60 | CC(=O)Nc1ccc(NC(=O)COc2ccc(-c3ccccc3)cc2)cc1 | 1.23%
61 | COc1ccc(C2=NN(C(=O)CCC(=O)O)C(c3cccs3)C2)cc1OC (stereo not given) | -1.52%
62 | Cc1ccc(C(=O)NC2CCN(C(=O)Nc3ccccc3Cl)CC2)cc1 | -2.19%
63 | CCOC(=O)c1c(CN(C)C)n(-c2ccccc2)c2cc(Br)c(O)cc12 | -1.63%
64 | CCc1cc2c(=O)c(-c3ccc(F)cc3)c(C(F)(F)F)oc2cc1OCC(=O)O | -0.895%
65 | COc1ccc(-c2cc3n(n2)CCc2nc4ccccc4n2-3)cc1 | 9.75% (active)
66 | Cc1cc(C)c(OCC(=O)N/N=C/c2ccco2)c(C)c1 | -3.21%
67 | Cc1csc(NC(=O)Nc2ccccc2[N+](=O)[O-])n1 | 40.4% (active)
68 | FC(F)(F)c1nc2ccccc2nc1N/N=C/c1ccc(Cl)cc1 | -0.973%
69 | Cc1ccc(N(CC(=O)Nc2cc(C)cc(C)c2)S(=O)(=O)c2cccc3nonc23)cc1 | -2.6%
70 | CC1(C)Cc2c(sc(NC(=O)C(=O)NCC3CCCO3)c2C(=O)O)CO1 (stereo not given) | 0.548%
71 | COc1ccc(NC(=S)N2CCC(NC(=O)c3cccc(F)c3)CC2)cc1 | -5.6%
72 | C/C(=N\N(C)C)c1ccc(OCCOc2ccc([N+](=O)[O-])cc2)cc1 | 10.2%

Row | SMILES | max response
73 | Nc1cc(N2CCCCCC2)c2nonc2c1[N+](=O)[O-] | -1.67%
74 | COC(=O)[C@@H](Cc1ccccc1)NC(=O)NCCc1ccccc1 | 6.92%
75 | O=C(O)CCCN1C(=O)C2C3c4ccccc4C(c4ccccc43)[C@@H]2C1=O (stereo not given in full) | -1.2%
76 | COC(=O)c1cc(NS(=O)(=O)c2ccc3c(c2)c(=O)n(C)c(=O)n3C)cc(C(=O)OC)c1 | -10.6%
77 | Cc1ccc2ccc3c(c2n1)NS(=O)(=O)c1ccccc1-3 | 9.31%
78 | Cn1c(CCC(=O)OCC(=O)NCc2ccccc2Cl)nc(=O)c2ccccc21 | -1.91%
79 | N/C(=N\S(=O)(=O)c1cc(C(F)(F)F)cc(C(F)(F)F)c1)c1cccs1 | 0.609%
80 | Cc1ccc2c(c1)NCC(C(=O)NC1CCC(C)CC1)O2 (stereo not given) | 41.1% (active)
81 | CCCCCCOc1ccc(OC(=O)c2cccnc2)cc1 | 14.6%
82 | OC1CCCN(c2ncnc3c2nnn3Cc2c(F)cccc2Cl)C1 (stereo not given) | 7.82%
83 | Cc1ccc(/C=C2\CCn3c2nc2cc(C(=O)O)ccc2c3=O)c(C)c1 | 8.18%
84 | CCOc1cccc(NC(=O)CC#N)c1 | -0.681%
85 | NC(=O)COc1ccccc1C(=O)NC12CC3CC(CC(C3)C1)C2 | 0.476%
86 | C=CCNC(=O)c1csc(-c2ccccc2)n1 | 28.5% (active)
87 | CCC(=O)Nc1nnc(S(=O)(=O)N2CCCc3ccccc32)s1 | 1.29%
88 | O=C(Nc1cccc(Cl)c1)c1cncn1-c1ccc(F)cc1 | 6.32%
89 | Cc1cccc([C@@H]2[C@@H]3C(=O)N(Cc4ccccc4)C(=O)[C@@H]3[C@]3(C)C(=O)N(c4ccc(Br)cc4)C(=O)N23)c1 | 7.73%
90 | COc1ccc(C(=O)CCc2ccccc2O)c(OC)c1 | 32.7% (active)
91 | O=C1C(=O)N(CCN2CCOCC2)C(c2cccc(Cl)c2)/C1=C(/O)c1ccc2c(c1)OCO2 (stereo not given) | 1.71%
92 | Cc1ccc2cc(/C=N/Nc3ccc(C(=O)O)cc3)c(Cl)nc2c1 | 33.1% (active)
93 | CCC(C)(C)NC(=O)C(c1ccc(OC)cc1)N(C(=O)CCC(=O)Nc1cc(C)on1)c1ccc(OC)cc1OC (stereo not given) | -1.05%
94 | CCOc1cc(C(=S)N2CCOCC2)ccc1OS(=O)(=O)c1ccc(Br)cc1 | -1.79%
95 | COc1ccc(C2C=C(c3ccc(Br)cc3)Nc3nc(NS(C)(=O)=O)nn32)cc1 (stereo not given) | -3.16%
